These results are taken from PubChem BioAssay (NCATS).

Records with an inconclusive call do not appear. Where a call stands in place of a potency, no number is given. Active and inactive are the calls of the source. The call rests on the fitted dose curve; in most records, active means well fitted cell-killing curve with a large enough effect; inconclusive means small, poorly fitted or top-dose-only effect, or effect the other way; inactive means flat fitted curve, though single readings scatter.
Potency means the concentration at half of the fitted maximal effect.

This assay has as its system HeLa. In words: Primary qHTS to identify gynecologic anti-cancer compounds using libraries of approved drugs and bioactive compounds (AID 1345084). Further: nearly all actives have a fitted effect of over 55% in size. To be noted: Gynecologic cancer cell panel viability, ATPlite luminescence, 48 h; series mostly up to 57.5 µM. In a few lines:
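Cytotoxicity screen measuring ATP content by luciferase luminescence. Each compound is applied at five concentrations for 48 h at 37 C with 5% CO2.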
Take `C[C@@H]1C[C@H](C)CN(CCC(=O)Nc2ccc(Br)cc2)C1`: the Potency entry was “inactive”.

Take `O=[N+]([O-])c1cn2c(n1)OC[C@@H](OCc1ccc(-c3ccc(OC(F)(F)F)cc3)nc1)C2`: the Potency entry was “inactive”.

For `C=C1CCC2[C@](C)(CCC[C@@]2(C)C=O)[C@H]1CC/C(C)=C/CO` (stereo not given in full), the Potency result is “inactive”.

For `COc1ccc(CCc2nc3cc(-c4c(C)noc4C)ccc3n2CC(C)N2CCOCC2)cc1Cl` (stereo not given), the Potency entry was “inactive”.

As to `O=C(NCC(=O)N1CCCC1)Nc1ccc2cnccc2c1`, the Potency entry was “inactive”.

For `C=C(C)C(=O)O[C@H]1[C@H]2C(=C)C(=O)O[C@@H]2/C=C(\CO)CC/C=C(/C=O)[C@@H]1O`, the Potency result is “inactive”.

Regarding `COc1c(C)cc(NC(=O)c2nn(Cc3ccc(F)cc3)c3c2CN(C(=O)c2ccc[nH]2)C[C@]3(C)C(N)=O)cc1C`, the activity change, negative = cytotoxicity is -7.03% [at 11.6 µM] (inactive).

For `Cc1[nH]c2ccccc2c1CCNCc1ccc(/C=C/C(=O)NO)cc1`, the Potency was 126 nM (active).

As to `O=C(NC1CCC1)c1ccc(C#Cc2cccc(F)c2)nc1`, the Potency result is “inactive”.

Consider `COc1ccc(NC(=O)C2C[C@H](C)CC[C@H]2C(C)C)cc1` (stereo not given in full), for which the Potency entry was “inactive”.

`COc1cc(OC)c2c(=O)[nH]c(-c3cc(C)c(OCCO)c(C)c3)nc2c1`: the Potency entry was “inactive”.

In the case of `CC1(C=O)CCCC2(C)C1CCC13CC(CO)C(CCC12)C3` (stereo not given), the Potency result was “inactive”.

For `COc1c2c(nc3occc13)C(CC=C(C)C)(OC)C(O)CC2` (stereo not given), the Potency result is “inactive”.

In the case of `Cn1ncnc1[C@@H]1c2n[nH]c(=O)c3cc(F)cc(c23)N[C@H]1c1ccc(F)cc1`, the Potency entry is “inactive”.

Regarding `O=C(O)c1cccc(-c2ccc(-c3cn(C(=O)N4CCCCC4Cc4ccccc4)nn3)cc2)c1` (stereo not given), the Potency entry was “inactive”.
